Test results published in PubChem BioAssay AID1942 (Johns Hopkins Ion Channel Center, 2009).
In all, about 2,400 compounds went through this assay and about 580 (24%) were called active. A selection follows. Values without a mark were called inactive.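 Rule for the calls: active = activity change at or above the mean plus 3 SD of buffer wells without dofetilide, per plate; inactive = the rest.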

molecular target: Potassium voltage-gated channel subfamily KQT member 2 (Rattus norvegicus) (UniProt O88943); assay: rat KCNQ2 channel activation by compounds alone, confirmation, counter-screen for hERG block protector project, cell-based, CHO, FluxOR thallium flux (AID 1942); settings: CHO-KCNQ2 cells, FluxOR thallium flux fluorescence; at 10 µM; stronger effect = higher value;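 note: normalized value minus buffer-control mean plus three SD of buffer wells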
Sequence (O88943 whole entry, looked up): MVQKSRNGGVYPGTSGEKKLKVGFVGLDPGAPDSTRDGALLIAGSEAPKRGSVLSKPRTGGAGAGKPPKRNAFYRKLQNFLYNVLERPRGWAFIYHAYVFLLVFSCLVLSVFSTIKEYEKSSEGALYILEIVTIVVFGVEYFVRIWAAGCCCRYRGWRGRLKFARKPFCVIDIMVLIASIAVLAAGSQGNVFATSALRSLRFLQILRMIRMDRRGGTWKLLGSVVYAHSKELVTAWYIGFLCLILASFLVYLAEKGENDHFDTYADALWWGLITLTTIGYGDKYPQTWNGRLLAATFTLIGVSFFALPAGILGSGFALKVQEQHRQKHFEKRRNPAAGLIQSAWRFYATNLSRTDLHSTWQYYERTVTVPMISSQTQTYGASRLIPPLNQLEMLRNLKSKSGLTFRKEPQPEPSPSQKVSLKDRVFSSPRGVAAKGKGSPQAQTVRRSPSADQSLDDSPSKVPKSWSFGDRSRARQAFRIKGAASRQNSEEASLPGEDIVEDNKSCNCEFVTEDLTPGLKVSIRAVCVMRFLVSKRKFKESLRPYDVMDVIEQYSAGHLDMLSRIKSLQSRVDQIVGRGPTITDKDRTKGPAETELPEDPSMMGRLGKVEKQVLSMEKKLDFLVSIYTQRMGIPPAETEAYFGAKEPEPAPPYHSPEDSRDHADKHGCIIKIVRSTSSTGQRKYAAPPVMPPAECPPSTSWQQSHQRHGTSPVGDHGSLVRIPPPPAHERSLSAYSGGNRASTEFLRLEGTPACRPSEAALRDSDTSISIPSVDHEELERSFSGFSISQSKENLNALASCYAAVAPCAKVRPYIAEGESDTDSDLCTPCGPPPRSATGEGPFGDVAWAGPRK

Row | Structure (SMILES) | activity change, less the hit threshold
1 | CN(CC(=O)Nc1nc2ccccc2s1)S(=O)(=O)c1ccc(Cl)cc1 | -27%
2 | CCN1C(=O)/C(=C\c2ccc(-c3cccc(C(=O)OC)c3)o2)SC1=Nc1ccc(C(=O)O)cc1 | -22.8%
3 | O=C(C1CCN(S(=O)(=O)c2cc(Cl)ccc2Cl)CC1)N1CCOCC1 | -26%
4 | CC1(C)CC(NC(=O)c2ccc(Cl)cc2Cl)CC(C)(C)N1 | -23.3%
5 | O=C(Nc1ccc(N2CCN(C(=O)c3ccc(Cl)cc3)CC2)cc1)c1ccc([N+](=O)[O-])o1 | -6.1%
6 | CC(C)COn1c(=S)[nH]c2ccccc2c1=O | 11.1% (active)
7 | COc1ccccc1NC(=S)NC(=O)c1ccc(-c2ccc(Cl)cc2)o1 | -6.4%
8 | C/C(O)=C/c1nc2ccccc2[nH]c1=O | -16.5%
9 | Oc1oc(-c2cccc3ccccc23)nc1/C=N/c1nccs1 | 13.4% (active)
10 | CCOc1ccc(N=Nc2cc(C(C)C)ccc2O)cc1 | -9.1%
11 | COc1ccc(-n2c(SCc3ccccn3)nc3c(c2=O)SCC3)cc1OC | -2.7%
12 | CCOc1ccc(/C=C2\CCc3ccccc3C2=O)cc1 | -13.5%
13 | COc1ccc(OCC(=O)Nc2c3c(nn2-c2ccc(OC)cc2)CS(=O)(=O)C3)cc1 | -16.4%
14 | FC(F)(F)c1cnc2c(c1)[nH]c(=S)n2-c1ccc(Cl)cc1 | -2.4%
15 | O=C(COc1ccc(S(=O)(=O)NCc2ccccc2)cc1Cl)NCC1CCCO1 (stereo not given) | -14.4%
16 | CC(Sc1n[nH]c(=O)[nH]c1=O)C(=O)OCc1ccccc1 (stereo not given) | -11.2%
17 | O=C(NNC(=O)C12CC3CC(CC(O)(C3)C1)C2)c1ccccc1O | -1.7%
18 | O=C(O)c1ccc(S(=O)(=O)/N=C2\C=C(Nc3ccccc3F)C(=O)c3ccccc32)cc1 | 3.9% (active)
19 | Cc1ccccc1Cc1c(C)nc2c(C(=O)NCc3ccc4c(c3)OCO4)cnn2c1C | -18.7%
20 | Cc1cccc(N2CCN(C(=O)Cc3c(C(=O)O)[nH]c4ccc(Cl)cc34)CC2)c1C | 16.8% (active)
21 | CCOC(=O)c1nnsc1NC(C)=O | -19.7%
22 | NS(=O)(=O)c1ccc(NC(=O)c2ccc(S(=O)(=O)N3CCc4ccccc43)cc2)cc1 | -7.3%

Row | Structure (SMILES) | activity change, less the hit threshold
23 | CNC(=S)N/N=C/c1cc(Br)cc(Br)c1O | -6.6%
24 | Cc1csc(NC(=S)NC(=O)c2ccccc2)n1 | 7.2% (active)
25 | C=CCc1cccc(C2Nc3ccccc3C(=O)N2O)c1O (stereo not given) | -12.4%
26 | COc1ccc(OC)c(NC(=O)C(=O)NNC(=O)C23CC4CC(CC(C4)C2)C3)c1 | 96.2% (active)
27 | Cc1ccc(CCNC(=O)c2cccc(NC3=NC4CS(=O)(=O)CC4S3)c2)cc1 (stereo not given) | -10.3%
28 | O=C(O)c1cc(-c2cccc([N+](=O)[O-])c2)n[nH]1 | -19.6%
29 | CCOC(=O)c1c(C)[nH]c(C)c1S(=O)(=O)N1CCCCC1 | -11%
30 | C/C(=N\NC(=O)c1ccoc1C)c1cccc2ccccc12 | 55% (active)
31 | Cc1ccc(NC(=O)c2ccc(CNS(=O)(=O)c3cccc(C(F)(F)F)c3)cc2)cc1 | -15.6%
32 | Cc1cccc(/C=N/n2c(COc3ccccc3)n[nH]c2=S)c1 | -13.8%
33 | CCN(CC)c1ccc(/C=c2\sc3nnc(-c4ccccc4Cl)n3c2=O)cc1 | -31.7%
34 | Cc1cc(C)cc(-n2ncc3c2CCCC3NC(=O)c2csnn2)c1 (stereo not given) | -28.6%
35 | COC(=O)C(C)Sc1nnc(Cc2cc(=O)[nH]c(=O)[nH]2)n1-c1cccc(OC)c1 (stereo not given) | -15.6%
36 | CCN(C(=S)NC(=O)c1ccccc1Br)C1CCCCC1 | 62.1% (active)
37 | CC(C)Oc1ccc(CNC(=O)C2CCN(C(=O)N3CCOc4ccccc43)CC2)cc1 | -20.2%
38 | CC1=CCC[C@@H]2[C@@](C)(CC/C(C)=C/C(=O)O)[C@H](C)CC[C@@]12C | -3.2%
39 | CCOc1cccc(Nc2cc3n(c(=O)n2)CCc2cc(OC)c(OC)cc2-3)c1 | -19.8%
40 | COc1cccc(C(=O)NNC(=O)C(=O)Nc2cccc(Cl)c2C)c1 | 54.1% (active)
41 | CCCOc1ccc(-c2c(=O)n(O)c3ccccc3[n+]2[O-])cc1 | 71.1% (active)
42 | CCOC(=O)c1c(NC(=S)NC)sc2c1CCCC2 | 13% (active)
43 | O=C(NC(=S)Nc1ccc(N2CCCCC2)c(Cl)c1)c1cccs1 | -0.7%
44 | CC(Oc1ccc(Br)cc1)c1nc2c3ccccc3nc(=S)n2[nH]1 (stereo not given) | 14.3% (active)

Row | Structure (SMILES) | activity change, less the hit threshold
45 | Cc1c(C(=O)NC(=S)NCc2cccnc2)oc2ccccc12 | -18.2%
46 | Cc1cc(C)n(-c2nc3sc4c(c3c(=O)[nH]2)CCCC4)n1 | 6.2% (active)
47 | O=c1[nH]c2ccccc2nc1C(F)(F)C(F)F | -16.2%
48 | CC(C)(C)c1ccc(/C=C/C(=O)N2CCCCC2)cc1 | 5.1% (active)
49 | N=C1S/C(=C\c2ccco2)C(=O)N1c1nccs1 | -12%
50 | COc1ccc(-c2nc(=S)c3c([nH]2)Oc2ccc(C)cc2C3)cc1O | -18.3%
51 | CCOc1ccc(/C=C2/SC(=O)NC2=S)cc1 | 83.5% (active)
52 | CSC(=S)N/N=C/c1ccc(Br)cc1 | -6.8%
53 | COc1cc(C(=O)Nc2ccc(O)cc2C(=O)O)ccc1OC(C)=O | -10.8%
54 | O=c1c2ccc(Cl)cc2nc(-c2cccc(C(F)(F)F)c2)n1O | 118% (active)
55 | CC1CN(S(=O)(=O)c2ccc(-c3nc4ccccc4s3)cc2)CC(C)O1 (stereo not given) | -3.8%
56 | CC(C)CN1C(=O)/C(=C/c2ccco2)NC1=S | -20.7%
57 | CCOC(=O)c1sc(=S)n2c1[nH]c(=O)c1ccc(C(=O)OC)cc12 | 79.4% (active)
58 | O=C(NC(=S)Nc1cccnc1)c1cc2ccccc2o1 | 10.1% (active)
59 | O=S(=O)(c1ccc(F)c(F)c1)N1CCN(c2ncccn2)CC1 | -26%
60 | Nc1nc2n(n1)C1(CCCCC1)C1=C(CCCC1)N2 | -18.5%
61 | O=C(CN(C(=O)CNS(=O)(=O)c1ccc(F)cc1)c1cccc(F)c1)NCC1CCCO1 (stereo not given) | -19%
62 | CC(=O)Nc1ccccc1C(=O)C(=O)Nc1ccc(Cl)cc1 | -18.3%
63 | CC1(C)Cc2c(sc(NC(=O)C(=O)N3CCCC3)c2C#N)CO1 | -3.6%
64 | CC(C)Cn1c(=S)[nH]c2cc(Cl)ccc21 | 6.5% (active)
65 | Cc1cc(C(=O)NCCN2C(=O)S/C(=C\c3cccs3)C2=O)ccc1[N+](=O)[O-] | -16.8%
66 | COc1ccc(C(CC(=O)N2CCOCC2)c2c(O)cc(OC)cc2OC)cc1 (stereo not given) | -14.7%

Row | Structure (SMILES) | activity change, less the hit threshold
67 | O=C(CN1C(=O)S/C(=C\c2cccs2)C1=O)Nc1ccc(C(=O)O)c(O)c1 | 21.5% (active)
68 | CCOC(=O)N1CCN(C(=O)CCn2c(=S)[nH]c3ccsc3c2=O)CC1 | -2.5%
69 | COC(=O)c1c(NC(=O)c2ccco2)sc2c1C(C(=O)OC)CC2 (stereo not given) | -18.3%
70 | CCOc1ccccc1NC(=O)C(=O)CC(=O)c1cccc(OC)c1 | -8.6%
71 | CCC(=O)N1CCCc2ccccc21 | -20.5%
72 | CC(/C=C1\N=C(SCc2ccccc2Cl)SC1=O)=C\c1ccccc1 | -10.1%
73 | Cc1ccc(Cn2c(O)c(N=NC(=S)Nc3ccccc3F)c3ccccc32)cc1 | -11.4%
74 | CCNC(=S)Nc1nc2c(cc1C(=O)OCC)CCCC2 | 6.4% (active)
75 | C=C(C)CSc1nc(N)cc(=O)[nH]1 | -12%
76 | COCCN(C(=O)CSc1nnc(C)n1Cc1ccccc1)c1c(N)n(CC(C)C)c(=O)[nH]c1=O | -21.8%
77 | CC(C)(C)c1nc(SCC(=O)N2CCCC2)c2ccccc2n1 | -0.3%
78 | Nc1cc(N)nc(SCc2cc(=O)oc3cc4c(cc23)CCC4)n1 | -20.8%
79 | CCCN(C(=O)c1ccco1)c1nnc(-c2ccncc2)s1 | -7.4%
80 | O=C(Cc1cccs1)Nn1c(Cc2cccs2)nc2ccccc2c1=O | 54.3% (active)
81 | CCCCc1cc(=O)oc2c(C)c(OCC(=O)NCc3ccccn3)ccc12 | -13.4%
82 | O=C(Nc1nnc(SCC(=O)N2CCCCC2)s1)C1CCCCC1 | -14.2%
83 | O=C(Nc1cccnc1)c1ccc(COc2cc(Cl)ccc2Cl)o1 | -20%
84 | CCc1ccc2[nH]c(=O)c(-c3ccccc3)c(O)c2c1 | -20.4%
85 | COc1ccc(/C=C/C(=O)Nc2ccccc2C(=O)O)cc1OC | 4.9% (active)
